This is part of a sample that, as a whole, favours compounds with a hit. Of some 83,000 tested, about 20% had one in any assay.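 Note: values are percent growth. 100 is the growth of untreated cells, values between 100 and 0 indicate rising inhibition; between -100 and 0 indicates cell death.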 Calls of active or inactive are those of the source. Rule for the calls: active = growth percent below 10; inactive = the rest.
Legend:
Test in all cases: NCI-60 one-dose screen, 48 h (100 = growth as untreated, 0 = no growth, -100 = all killed)
Details in all cases: 10 µM unless noted
SN12C renal = tested on: SN12C renal
UO-31 renal = tested on: UO-31 renal
TK-10 renal = tested on: TK-10 renal
ACHN renal = tested on: ACHN renal
CAKI-1 renal = tested on: CAKI-1 renal
A498 renal = tested on: A498 renal
CCRF-CEM leukemia = tested on: CCRF-CEM leukemia
MOLT-4 leukemia = tested on: MOLT-4 leukemia
SR leukemia = tested on: SR leukemia

Measured: growth

COc1ccc(-c2nsc3c2NC(=O)CC3c2ccc3c(c2)OCCO3)cc1 (stereo unspecified)
inactive: SN12C renal 44.4% | UO-31 renal 53.6% | TK-10 renal 43.4% | ACHN renal 46% | CAKI-1 renal 38.6% | A498 renal 19% | CCRF-CEM leukemia 14% | MOLT-4 leukemia 28.3% | SR leukemia 28.9%

Brc1ccc(Nc2nc3ccccc3nc2Nc2ccc(Br)cc2)cc1
active: SN12C renal -9.63% | UO-31 renal -25.7% | TK-10 renal -55.4% | ACHN renal 4.91% | CAKI-1 renal -16.3% | A498 renal -18.1% | CCRF-CEM leukemia -15% | MOLT-4 leukemia -21.4% | SR leukemia -23.5%

CCOC(=O)C1(Cc2ccccc2)CCN(Cc2cccc(OC)c2O)CC1
active: UO-31 renal -11.8% | CAKI-1 renal -11.3% | CCRF-CEM leukemia 9.78% | MOLT-4 leukemia 9.72% | SR leukemia 7.58%
inactive: SN12C renal 10.7% | TK-10 renal 36.7% | ACHN renal 10.8% | A498 renal 21.2%

COc1ccc(Cn2c(Br)c3c(c2Br)-c2nc(NC(=O)c4ccc(OC)cc4)sc2CC3)cc1
inactive: SN12C renal 85.1% | UO-31 renal 44.9% | TK-10 renal 89.4% | ACHN renal 51.8% | CAKI-1 renal 76.2% | A498 renal 65.9% | CCRF-CEM leukemia 85.3% | MOLT-4 leukemia 94.7% | SR leukemia 67.4%

COc1cc(-c2c3c(c(Br)n2Cc2ccccc2)-c2nc(N)sc2CC3)cc(OC)c1OC
inactive: SN12C renal 85.7% | UO-31 renal 70.6% | TK-10 renal 119% | ACHN renal 88.3% | CAKI-1 renal 97.4% | A498 renal 80.5% | CCRF-CEM leukemia 44.4% | MOLT-4 leukemia 50.6% | SR leukemia 40.2%

Cn1c(/C=C(\C#N)c2cccc(C(F)(F)F)c2)nc2c(N3CCOCC3)nc(Cl)nc21
active: SN12C renal -0.107% | UO-31 renal -100% | TK-10 renal -67% | ACHN renal -100% | CAKI-1 renal -94% | CCRF-CEM leukemia 4.85% | MOLT-4 leukemia -14.3%
inactive: A498 renal 10.8% | SR leukemia 10.3%

COCCN(C(=O)Cc1cccs1)C(C(=O)NCc1ccc(OC)cc1)c1ccc(C(C)C)cc1 (stereo unspecified)
inactive: SN12C renal 89.9% | UO-31 renal 82.5% | TK-10 renal 115% | ACHN renal 87.1% | CAKI-1 renal 84.6% | A498 renal 77.1% | CCRF-CEM leukemia 93.9% | MOLT-4 leukemia 80.3% | SR leukemia 74.3%

Cc1ccc(Nc2nc(N)c3ccccc3n2)cc1Cl
inactive: SN12C renal 65.4% | UO-31 renal 57.2% | TK-10 renal 81.5% | ACHN renal 64.4% | CAKI-1 renal 39.7% | A498 renal 72.3% | CCRF-CEM leukemia 48.3% | MOLT-4 leukemia 48.9%
active: SR leukemia 1.13%

Cc1ccc(S(=O)(=O)c2c(COC(=O)c3cccc(C)c3)c(-c3ccccc3)nn2C)cc1
active: CCRF-CEM leukemia -7.63% | MOLT-4 leukemia -11.2% | SR leukemia 1.41%
inactive: SN12C renal 89.1% | UO-31 renal 103% | TK-10 renal 113% | ACHN renal 91% | CAKI-1 renal 107% | A498 renal 123%

CCOc1c(Br)cc(C2C(C(=O)OC)=CN(C)C=C2C(=O)OC)cc1OC
active: SR leukemia 8.75%
inactive: SN12C renal 78% | UO-31 renal 38.2% | TK-10 renal 69.3% | ACHN renal 64.4% | CAKI-1 renal 75.8% | A498 renal 99% | CCRF-CEM leukemia 72.7% | MOLT-4 leukemia 59.6%

c1ccc(CNc2nc(Nc3ccccc3)nc3ccccc23)cc1
inactive: SN12C renal 71.3% | UO-31 renal 80.7% | TK-10 renal 19.3% | ACHN renal 33.7% | CAKI-1 renal 40.4% | A498 renal 37.4% | CCRF-CEM leukemia 69.5% | MOLT-4 leukemia 80.3% | SR leukemia 20%

FC(F)(F)c1cccc(CNC2CCN(CCc3ccccc3)CC2)c1
inactive: SN12C renal 85.4% | UO-31 renal 56.3% | TK-10 renal 79.8% | ACHN renal 90.7% | CAKI-1 renal 60.2% | A498 renal 60.4% | CCRF-CEM leukemia 13.2% | MOLT-4 leukemia 54.3% | SR leukemia 29.3%

CCCCc1ccc(NS(=O)(=O)c2cc3c4c(c2)CCN4C(=O)CC3)cc1
inactive: TK-10 renal 33.8% | ACHN renal 15.5%
active: SN12C renal 9.46% | UO-31 renal 5.85% | CAKI-1 renal 9.87% | A498 renal -27.7% | CCRF-CEM leukemia 5.87% | MOLT-4 leukemia 1.64% | SR leukemia 3.07%

CCOC(=O)C(CC(=O)O)=C(C(=O)OCC)C(=O)OCC
inactive: SN12C renal 104% | UO-31 renal 98.8% | TK-10 renal 120% | ACHN renal 105% | CAKI-1 renal 99.6% | A498 renal 104% | CCRF-CEM leukemia 110% | MOLT-4 leukemia 95.8% | SR leukemia 95.8%

O=C(Nc1ccc(Cl)cc1)c1cc2ccccc2cc1OP(=O)(O)O
active: UO-31 renal 2.13% | CAKI-1 renal -8.12%
inactive: SN12C renal 41.4% | TK-10 renal 18.7% | ACHN renal 17.2% | A498 renal 28.7% | CCRF-CEM leukemia 18.2% | MOLT-4 leukemia 38.9% | SR leukemia 53.9%

O=C(Nc1ccc(Cl)cc1)N1CCN(c2ccc3nncn3n2)CC1
active: ACHN renal 8.04% | CCRF-CEM leukemia -9.45% | MOLT-4 leukemia -41.5% | SR leukemia -40.5%
inactive: SN12C renal 54.3% | UO-31 renal 36.1% | TK-10 renal 42.3% | CAKI-1 renal 29.3% | A498 renal 21.5%

O=NN(C(=O)NC1CCC(C(=O)O)CC1)C1CCC(C(=O)O)CC1 (stereo unspecified)
inactive: SN12C renal 103% | UO-31 renal 92.8% | TK-10 renal 110% | ACHN renal 100% | CAKI-1 renal 90.2% | A498 renal 103% | CCRF-CEM leukemia 91.9% | MOLT-4 leukemia 102% | SR leukemia 95%

COc1ccc(C)c2sc(N(Cc3cccnc3)C(=O)c3ccc(C#N)cc3)nc12
inactive: TK-10 renal 18%
active: SN12C renal 7.62% | UO-31 renal -50.8% | ACHN renal 5.85% | CAKI-1 renal -33.1% | A498 renal 2.59% | CCRF-CEM leukemia 8.67% | MOLT-4 leukemia 3.94% | SR leukemia 8.52%

COc1cc(-c2c3c(cn2S(=O)(=O)c2ccccc2)-c2nc(N)sc2CC3)cc(OC)c1OC
active: CCRF-CEM leukemia 7.05% | SR leukemia 9.55%
inactive: SN12C renal 54.1% | UO-31 renal 30.5% | TK-10 renal 53.4% | ACHN renal 49.9% | CAKI-1 renal 34.2% | A498 renal 21.1% | MOLT-4 leukemia 23.5%

CCOC(=O)C1=CN(C)C=C(C(=O)OCC)C1c1cc(Br)c(OCC)c(OC)c1
inactive: SN12C renal 56.5% | UO-31 renal 16.3% | TK-10 renal 43% | ACHN renal 54.6% | CAKI-1 renal 52.5% | A498 renal 59.1% | CCRF-CEM leukemia 32.9% | MOLT-4 leukemia 27.5%
active: SR leukemia -0.61%

O=C(Nc1ccc(N2CCNCC2)cc1)c1[nH]ncc1Nc1cc(C2CC2)ncn1
inactive: SN12C renal 44.7% | UO-31 renal 34.1% | TK-10 renal 56.3% | ACHN renal 21.4% | CAKI-1 renal 27.5% | A498 renal 51.1% | CCRF-CEM leukemia 30% | MOLT-4 leukemia 15.1%
active: SR leukemia 5.95%

Cn1c(C(=O)c2cccc3ccccc23)nc2ccccc21
active: UO-31 renal -21.3% | CAKI-1 renal -11.9% | CCRF-CEM leukemia 8.07% | MOLT-4 leukemia 9.16% | SR leukemia 4.54%
inactive: SN12C renal 11.8% | TK-10 renal 21.3% | ACHN renal 11% | A498 renal 36.3%

CCCCc1c(CCC)c(=N)c2ccccc2n1C
inactive: SN12C renal 79.7% | UO-31 renal 65.6% | TK-10 renal 84.3% | ACHN renal 78.4% | CAKI-1 renal 81% | A498 renal 75.9% | CCRF-CEM leukemia 49.8% | MOLT-4 leukemia 60.6%
active: SR leukemia 6.82%

COc1cccc2cc(N(C)c3nc(C)nc4ccsc34)ccc12
inactive: SN12C renal 25.7% | UO-31 renal 30.5% | TK-10 renal 41.8% | ACHN renal 18.9% | CAKI-1 renal 21.5%
active: A498 renal -9.74% | CCRF-CEM leukemia 4.65% | MOLT-4 leukemia 3.39% | SR leukemia 2.36%

COc1ccc(Nc2cc(C)nc(NCc3ccccc3)n2)cc1
inactive: SN12C renal 38.2% | UO-31 renal 42% | TK-10 renal 37.9% | ACHN renal 36.3% | CAKI-1 renal 30.8% | A498 renal 81%
active: CCRF-CEM leukemia -3.8% | MOLT-4 leukemia 3.02% | SR leukemia 0.982%

CN(C)c1ccc(/C=C/c2ccnc3c(O)cccc23)cc1
active: UO-31 renal -2.54% | CAKI-1 renal -3.49% | CCRF-CEM leukemia 6.75% | MOLT-4 leukemia -13.2% | SR leukemia -11.1%
inactive: SN12C renal 21.3% | TK-10 renal 41.6% | ACHN renal 12.7% | A498 renal 45.1%

CCn1c(SCC(=O)Nc2cc(C(F)(F)F)ccc2Cl)nc2ccccc2c1=O
inactive: SN12C renal 57.1% | UO-31 renal 22.7% | TK-10 renal 33.7% | ACHN renal 39.1% | CAKI-1 renal 48.4% | A498 renal 35.6%
active: CCRF-CEM leukemia -3.31% | MOLT-4 leukemia -7.72% | SR leukemia -16.2%

CC(C)(C)c1ccc(C2CC(=O)C3=C(C2)Nc2ccccc2N(C(=O)c2ccccc2Cl)C3c2ccc(F)cc2)cc1 (stereo unspecified)
active: SN12C renal 3.86% | CAKI-1 renal 2.95% | MOLT-4 leukemia 6.7% | SR leukemia 9.77%
inactive: UO-31 renal 23.7% | TK-10 renal 58.9% | ACHN renal 19.9% | A498 renal 35.5% | CCRF-CEM leukemia 15.7%

C=C(C)CCC(C)N1CCC(N2CCC(C(=O)NCCc3ccccc3)CC2)CC1 (stereo unspecified)
inactive: SN12C renal 57.5% | UO-31 renal 78.2% | TK-10 renal 114% | ACHN renal 72.1% | CAKI-1 renal 89.1% | A498 renal 72% | CCRF-CEM leukemia 45.5% | MOLT-4 leukemia 42.9%
active: SR leukemia 4.33%

From PubChem BioAssay (NCI)
